# Data as given in article PMC7155171, “Probing the Open Global Health Chemical Diversity Library for Multistage-Active Starting Points for Next-Generation Antimalarials” (ACS Infectious Diseases, 2020).
# Tested on: P. berghei liver stage (PbLuc)
# Design: species or system HepG2-A16-CD81; P. berghei luciferase sporozoite infection of hepatocytes, liver stage luminescence
# Conditions: 48 h, inhibitor
row,Compound,PbLuc primary screen (10uM): inhibition % (n=1)
1,COc1cccc(F)c1-c1nc2c(C3CC3)[nH]n(C)c-2n1 [DDD01246655],-18.5%
2,Cc1ccccc1CN(C)C(=O)CCC1=NC(=C2N=CN=N2)NO1 [DDD01062116],13.7%
3,COc1cc2c(cc1-c1nc3c[nH]n(C)c-3n1)OCO2 [DDD01248770],28.7%
4,Cc1ccc(CN2CCc3c([nH]c4cc(C5CC5)nn4c3=O)C2)s1 [DDD01058491],44.3%
5,Cc1[nH]n(C2CCS(=O)(=O)C2)c(=O)c1Cc1ccccc1Cl (stereo not drawn) [DDD01026964],34.1%
6,CCc1c(C)[nH]c2cc(C3CCN(Cc4ccc(F)cc4)C3)nn2c1=O (stereo not drawn) [DDD01060568],66.5%
7,Cc1[nH]n(C2CCCC2)c2nc(C(C)(C)CN3CCN(C)CC3)nc1-2 [DDD01248613],49.4%
8,CCc1cc(=O)n2nc(C3CCN(C(=O)c4cccnc4)CC3)cc2[nH]1 [DDD01057176],13.3%
9,Cn1cc(C(=O)N2CCCC(c3cc(=O)n(C)[nH]3)C2)cn1 (stereo not drawn) [DDD01060486],19.6%
10,Cn1nc(C2CC2)c(-c2ccc3c(c2)OCO3)c1N [DDD01074640],16.5%
11,CCn1[nH]cc2nc(-c3ccc(OC)c(COC)c3)nc1-2 [DDD01253750],-45.8%
12,Cn1ccc(C(=O)N2CCCC(c3cc(=O)n(C)[nH]3)C2)n1 (stereo not drawn) [DDD01060541],36.4%
13,Cc1[nH]n(Cc2ccc(F)cc2)c2nnc(N)c1-2 [DDD01012470],78.2%
14,COCCC(=O)N1Cc2[nH]c3c(C)c(-c4cccs4)nn3c(=O)c2C1 [DDD01056578],-5.78%
15,CCCc1nn(C)c(N)c1-c1ccc2c(c1)OCO2 [DDD01074641],27.6%
16,Cc1[nH]n(C2CCS(=O)(=O)C2)c(=O)c1CCc1ccccc1 (stereo not drawn) [DDD01026977],5.33%
17,Cc1[nH]n(C2CCCCC2)c2nc(C(C)(C)CN3CCOCC3)nc1-2 [DDD01254749],-16.9%
18,CCc1c(C)nn2c(=O)cc(C3CCN(C(=O)c4cnn(C)c4)C3)[nH]c12 (stereo not drawn) [DDD01056908],9.3875%
19,Fc1cccc(C2=NN=CC2=C2NC(CN3CCOCC3)=NO2)c1 [DDD01244908],13.7%
20,COc1cc2c(cc1-c1nc3c[nH]n(C(C)C4CC4)c-3n1)OCO2 (stereo not drawn) [DDD01244142],34%

row,Compound,PbLuc primary screen (10uM): inhibition % (n=1)
1,CCn1[nH]cc2nc(-c3cc(OC)c(OC)cc3OC)nc1-2 [DDD01254934],26.5%
2,COCC(=O)N1Cc2[nH]c3c(C)c(-c4cccs4)nn3c(=O)c2C1 [DDD01056747],27.2%
3,CN(Cc1ccc(F)c(F)c1)C(=O)CCC1=NC(=C2N=CN=N2)NO1 [DDD01062114],55.4%
4,Cc1cc(=O)n(-c2ccc3nnc(C)n3n2)[nH]1 [DDD01038570],6.83%
5,COc1cc2c(cc1-c1nc3c[nH]n(C(C)C)c-3n1)OCO2 [DDD01249461],7.31%
6,CC(=O)N1CCCN(C(=O)CCOc2ccc(C(C)C)cc2)CC1 [DDD01298039],52.5%
7,Cc1nnsc1C(=O)N1CCCCC1c1cc2[nH]c(C)c(C)c(=O)n2n1 (stereo not drawn) [DDD01059036],19.3%
8,CCCn1ncc(-c2nc3c[nH]n(CC)c-3n2)c1C [DDD01252709],-42.8%
9,Cc1[nH]n(-c2ccccc2)c2nc(C(C)(C)CN3CCN(C)CC3)nc1-2 [DDD01252143],8.08%
10,CCc1c(C)[nH]c2cc(C3CCN(Cc4cccnc4)C3)nn2c1=O (stereo not drawn) [DDD01060570],-33.4%
11,CCc1c(C)nn2c(=O)cc(C3CCN(C(=O)c4ccn(C)n4)C3)[nH]c12 (stereo not drawn) [DDD01056907],3.623%
12,CCn1[nH]cc2nc(-c3cc4c(cc3OC)OCO4)nc1-2 [DDD01244413],-7.2%
13,CCc1ccc(NC(=O)Nc2c(O)c3ccccc3oc2=O)cc1 [DDD01037337],-11.4%
14,CSc1cccc(NC(=O)Nc2c(O)c3ccccc3oc2=O)c1 [DDD01037688],1.86%
15,CCc1cc(=O)n2nc(C3CCN(C(=O)c4ccccn4)CC3)cc2[nH]1 [DDD01057364],-2.695%
16,Cc1ncsc1C(=O)N1CCCCC1c1cc2[nH]c(C)c(C)c(=O)n2n1 (stereo not drawn) [DDD01059037],-26.2%
17,Cc1[nH]n(C2CCS(=O)(=O)C2)c(=O)c1Cc1ccccc1 (stereo not drawn) [DDD01026976],36.9%
18,CCc1c(C)[nH]c2cc(C3CCN(Cc4cccc(F)c4)C3)nn2c1=O (stereo not drawn) [DDD01060569],77.3%
19,Cc1[nH]n(-c2ccc(F)cc2)c2nnc(N)c1-2 [DDD01065623],46.4%

# Same assay, conditions: inhibitor
row,Compound,PbLuc primary screen (2uM): inhibition % (n=1)
1,COc1cccc(F)c1-c1nc2c(C3CC3)[nH]n(C)c-2n1 [DDD01246655],21.14%
2,Cc1ccccc1CN(C)C(=O)CCC1=NC(=C2N=CN=N2)NO1 [DDD01062116],27.4706%
3,COc1cc2c(cc1-c1nc3c[nH]n(C)c-3n1)OCO2 [DDD01248770],21.97%
4,Cc1ccc(CN2CCc3c([nH]c4cc(C5CC5)nn4c3=O)C2)s1 [DDD01058491],31.81%
5,Cc1[nH]n(C2CCS(=O)(=O)C2)c(=O)c1Cc1ccccc1Cl (stereo not drawn) [DDD01026964],-0.8948%
6,CCc1c(C)[nH]c2cc(C3CCN(Cc4ccc(F)cc4)C3)nn2c1=O (stereo not drawn) [DDD01060568],40.31%
7,Cc1[nH]n(C2CCCC2)c2nc(C(C)(C)CN3CCN(C)CC3)nc1-2 [DDD01248613],34.18%
8,CCc1cc(=O)n2nc(C3CCN(C(=O)c4cccnc4)CC3)cc2[nH]1 [DDD01057176],-5.593%
9,Cn1cc(C(=O)N2CCCC(c3cc(=O)n(C)[nH]3)C2)cn1 (stereo not drawn) [DDD01060486],27.39%
10,Cn1nc(C2CC2)c(-c2ccc3c(c2)OCO3)c1N [DDD01074640],58.6%
11,CCn1[nH]cc2nc(-c3ccc(OC)c(COC)c3)nc1-2 [DDD01253750],0.5819%
12,Cn1ccc(C(=O)N2CCCC(c3cc(=O)n(C)[nH]3)C2)n1 (stereo not drawn) [DDD01060541],2.044%
13,Cc1[nH]n(Cc2ccc(F)cc2)c2nnc(N)c1-2 [DDD01012470],11.14%
14,COCCC(=O)N1Cc2[nH]c3c(C)c(-c4cccs4)nn3c(=O)c2C1 [DDD01056578],-12.93%
15,CCCc1nn(C)c(N)c1-c1ccc2c(c1)OCO2 [DDD01074641],5.918%
16,Cc1[nH]n(C2CCS(=O)(=O)C2)c(=O)c1CCc1ccccc1 (stereo not drawn) [DDD01026977],-33.83%
17,Cc1[nH]n(C2CCCCC2)c2nc(C(C)(C)CN3CCOCC3)nc1-2 [DDD01254749],48.54%
18,CCc1c(C)nn2c(=O)cc(C3CCN(C(=O)c4cnn(C)c4)C3)[nH]c12 (stereo not drawn) [DDD01056908],-18.64%
19,Fc1cccc(C2=NN=CC2=C2NC(CN3CCOCC3)=NO2)c1 [DDD01244908],24.36%
20,COc1cc2c(cc1-c1nc3c[nH]n(C(C)C4CC4)c-3n1)OCO2 (stereo not drawn) [DDD01244142],67.28%

row,Compound,PbLuc primary screen (2uM): inhibition % (n=1)
1,CCn1[nH]cc2nc(-c3cc(OC)c(OC)cc3OC)nc1-2 [DDD01254934],13.04%
2,COCC(=O)N1Cc2[nH]c3c(C)c(-c4cccs4)nn3c(=O)c2C1 [DDD01056747],46.04%
3,CN(Cc1ccc(F)c(F)c1)C(=O)CCC1=NC(=C2N=CN=N2)NO1 [DDD01062114],6.397%
4,Cc1cc(=O)n(-c2ccc3nnc(C)n3n2)[nH]1 [DDD01038570],18.99%
5,COc1cc2c(cc1-c1nc3c[nH]n(C(C)C)c-3n1)OCO2 [DDD01249461],60.13%
6,CC(=O)N1CCCN(C(=O)CCOc2ccc(C(C)C)cc2)CC1 [DDD01298039],36.9515%
7,Cc1nnsc1C(=O)N1CCCCC1c1cc2[nH]c(C)c(C)c(=O)n2n1 (stereo not drawn) [DDD01059036],-26.26%
8,CCCn1ncc(-c2nc3c[nH]n(CC)c-3n2)c1C [DDD01252709],-36.8%
9,Cc1[nH]n(-c2ccccc2)c2nc(C(C)(C)CN3CCN(C)CC3)nc1-2 [DDD01252143],38.49%
10,CCc1c(C)[nH]c2cc(C3CCN(Cc4cccnc4)C3)nn2c1=O (stereo not drawn) [DDD01060570],31.56%
11,CCc1c(C)nn2c(=O)cc(C3CCN(C(=O)c4ccn(C)n4)C3)[nH]c12 (stereo not drawn) [DDD01056907],-25.98%
12,CCn1[nH]cc2nc(-c3cc4c(cc3OC)OCO4)nc1-2 [DDD01244413],27.42%
13,CCc1ccc(NC(=O)Nc2c(O)c3ccccc3oc2=O)cc1 [DDD01037337],49.69%
14,CSc1cccc(NC(=O)Nc2c(O)c3ccccc3oc2=O)c1 [DDD01037688],28.0462%
15,CCc1cc(=O)n2nc(C3CCN(C(=O)c4ccccn4)CC3)cc2[nH]1 [DDD01057364],26.22%
16,Cc1ncsc1C(=O)N1CCCCC1c1cc2[nH]c(C)c(C)c(=O)n2n1 (stereo not drawn) [DDD01059037],11.32%
17,Cc1[nH]n(C2CCS(=O)(=O)C2)c(=O)c1Cc1ccccc1 (stereo not drawn) [DDD01026976],-17.38%
18,CCc1c(C)[nH]c2cc(C3CCN(Cc4cccc(F)c4)C3)nn2c1=O (stereo not drawn) [DDD01060569],65.74%
19,Cc1[nH]n(-c2ccc(F)cc2)c2nnc(N)c1-2 [DDD01065623],39.0185%
